Values without a mark were called inactive. Active and inactive are the calls of the source. Unless noted, no stated cut-off is given here; in the data, active means inhibition above about 28%; inactive means the rest.

For nine molecules, inhibition results are on record in PubChem BioAssay.

Test [1] in a line: StAR promoter reporter inhibitors, counter-screen for LRH-1 inverse agonist project, cell-based, luminescence, high throughput (AID 651611). The note with it: StAR promoter luciferase reporter counterscreen, at 3.6 µM, stronger effect = higher value. On the technique in general: The purpose of a counterscreen is to sort out artefacts and off-target activity.
The target of test [2] is Nuclear receptor subfamily 5 group A member 2 (Homo sapiens) (UniProt O00482). The experiment in a line: LRH-1 (NR5A2) inverse agonists, retest, confirmation, cell-based, luminescence (AID 651613; in the data active means inhibition above about 42%;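 further: HEK293T cells co-transfected with LRH-1 and StAR promoter luciferase reporter; 0% = vehicle wells and 100% = parental cells lacking receptor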). The conditions noted are these: cell-based LRH-1 luciferase reporter, inverse agonism; at 3.6 µM; stronger effect = higher value. (A reporter such as luciferase makes a cellular process visible.)
Sequence of Nuclear receptor subfamily 5 group A member 2 (Homo sapiens) (O00482 whole entry, looked up): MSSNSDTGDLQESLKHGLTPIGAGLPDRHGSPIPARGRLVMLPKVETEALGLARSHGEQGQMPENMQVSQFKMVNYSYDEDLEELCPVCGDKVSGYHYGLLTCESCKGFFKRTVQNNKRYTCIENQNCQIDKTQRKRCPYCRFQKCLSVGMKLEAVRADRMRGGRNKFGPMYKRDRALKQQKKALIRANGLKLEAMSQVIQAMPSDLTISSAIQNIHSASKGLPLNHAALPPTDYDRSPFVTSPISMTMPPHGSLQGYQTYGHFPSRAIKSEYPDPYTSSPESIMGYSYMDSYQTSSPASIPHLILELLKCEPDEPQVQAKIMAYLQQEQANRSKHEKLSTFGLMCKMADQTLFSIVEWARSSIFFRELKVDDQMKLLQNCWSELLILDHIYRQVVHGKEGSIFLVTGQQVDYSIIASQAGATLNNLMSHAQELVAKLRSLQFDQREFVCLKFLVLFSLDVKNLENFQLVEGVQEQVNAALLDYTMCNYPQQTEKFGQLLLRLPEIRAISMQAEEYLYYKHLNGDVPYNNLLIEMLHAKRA

In test [3] the target is Steroidogenic factor 1 (Homo sapiens) (UniProt Q13285). The experiment in a line: SF1 (NR5A1) inverse agonists, counter-screen for LRH-1 inverse agonist project, cell-based, luminescence, high throughput (AID 651614; in the data active means inhibition above about 44%;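 further: cells cotransfected with StAR promoter reporter and SF1 expression vector; 0% = vehicle on cells with receptor and 100% = vehicle on cells lacking receptor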). The note with it: cell-based SF1 luciferase reporter, at 3.6 µM, stronger effect = higher value.
Sequence of Steroidogenic factor 1 (Homo sapiens) (Q13285 whole entry, looked up, the tested form may be a part): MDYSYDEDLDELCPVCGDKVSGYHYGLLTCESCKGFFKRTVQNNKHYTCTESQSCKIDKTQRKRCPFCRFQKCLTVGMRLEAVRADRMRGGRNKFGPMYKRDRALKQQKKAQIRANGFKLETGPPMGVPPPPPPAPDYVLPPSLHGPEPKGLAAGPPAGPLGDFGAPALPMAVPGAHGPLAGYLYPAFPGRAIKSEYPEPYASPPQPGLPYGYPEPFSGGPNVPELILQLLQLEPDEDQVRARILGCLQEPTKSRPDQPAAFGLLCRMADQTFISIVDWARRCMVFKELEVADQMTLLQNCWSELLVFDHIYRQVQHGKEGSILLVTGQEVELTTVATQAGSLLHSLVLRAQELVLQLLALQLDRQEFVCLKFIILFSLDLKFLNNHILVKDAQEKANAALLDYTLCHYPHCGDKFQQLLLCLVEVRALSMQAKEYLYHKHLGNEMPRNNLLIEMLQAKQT
Test [4] is described as follows: VP16 transactivation reporter inhibitors, counter-screen for LRH-1 inverse agonist project, cell-based, luminescence, high throughput (AID 651615; in the data active means inhibition above about 33%). The conditions noted are these: Gal4-VP16 luciferase reporter cells, at 3.6 µM, stronger effect = higher value.

Regarding `OCCCNc1ncnc2oc(-c3ccccc3)c(-c3ccccc3)c12`, the inhibition in test [1] is 9.63%; in test [2] it was 35.1%; in test [3] it was 27.6%; in test [4], 13.3%.
For `COc1ccc(CCNC(=O)CSC2=Nc3ccccc3C3=NC(C(C)C)C(=O)N23)cc1OC` (stereo unspecified), in that order: 21.5%, 62.3% (active), 53.1% (active) and 0.61%.
For `COc1cc(NC(=O)CCl)ccc(=O)c1`, in that order: 47.9% (active), 64.7% (active), 68.2% (active) and -57%.
Take `Cc1onc(-c2c(F)cccc2Cl)c1C(=O)Oc1ccccc1`: the inhibition was -12.8% in test [1], 41.9% (active) in test [2], 33.8% in test [3] and 11.2% in test [4].
For `CCn1nnnc1SCC(=O)N(C)C1CCS(=O)(=O)C1` (stereo unspecified), in that order: 12.5%, 47.9% (active), 48.1% (active) and -0.7%.
Take `COc1cc(/C=N/Nc2snc(SC)c2C#N)ccc1O`: the inhibition is 13.1% in test [1], 28.3% in test [2], 44.1% (active) in test [3] and -90.8% in test [4].
On the same counts, the results for `Cc1cccc(NC(=O)c2ccc([N+](=O)[O-])o2)c1C` are 24.6%, 64.2% (active), 60.4% (active) and -8.95%.
For `CCn1c2ccccc2c2cc(/C=N/n3cnnc3)ccc21`, in that order: -4.6%, 30.4%, 19.8% and 10.1%.
On the same counts, the results for `COc1cc(-c2cc(C(=O)NCc3ccc(S(N)(=O)=O)cc3)c3ccccc3n2)cc(OC)c1OC` are 27.1%, 20.3%, 23.5% and -26.4%.

As a reminder, the inhibition is the change of the read-out against control, counted positive when it falls.
